The whole screen tested about 360,000 compounds, of which about 4,600 (1.3%) were called active. This is one part of a sample in which actives are shown more often than they occur. A number with no mark means an inactive call.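 The calls were made as follows: active = percent inhibition above its own plate's cutoff, namely the mean of that plate's compound wells plus 3 SD; inactive = the rest.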
Molecular target: Muscarinic acetylcholine receptor M1 (Homo sapiens) (UniProt P11229)
Experiment: CHRM1 blockers of acetylcholine calcium response – CHO-K1 cells, Fluo-8 calcium fluorescence, 1536-well, primary screen (AID 588852);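 also: peak over basal fluorescence ratio during 140 s after agonist addition; 0% = ACh EC80 plus DMSO and 100% = DMSO alone without agonist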
Conditions: CHO-K1 hM1, Fluo-8 calcium fluorescence, ACh EC80 antagonist; at 3 µM; stronger effect = higher value

Sequence of Muscarinic acetylcholine receptor M1 (Homo sapiens) (P11229 whole entry, looked up): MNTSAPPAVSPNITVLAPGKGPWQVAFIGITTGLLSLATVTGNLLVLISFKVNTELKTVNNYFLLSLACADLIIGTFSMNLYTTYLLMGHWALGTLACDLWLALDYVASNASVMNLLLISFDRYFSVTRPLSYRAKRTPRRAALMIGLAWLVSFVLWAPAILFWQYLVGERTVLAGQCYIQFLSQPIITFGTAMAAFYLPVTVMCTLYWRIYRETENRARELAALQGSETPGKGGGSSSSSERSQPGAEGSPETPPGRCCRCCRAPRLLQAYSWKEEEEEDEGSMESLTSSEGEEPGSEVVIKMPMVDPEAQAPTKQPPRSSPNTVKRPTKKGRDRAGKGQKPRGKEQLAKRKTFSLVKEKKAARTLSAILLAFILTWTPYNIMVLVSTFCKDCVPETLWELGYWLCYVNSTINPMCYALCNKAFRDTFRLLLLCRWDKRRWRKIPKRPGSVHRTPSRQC

Compound	inhibition
Cc1cc(=O)oc2c3c(cc(OCC(=O)NCC(O)c4ccccc4)c12)OC(C)(C)CC3 (stereo unspecified)	-9.2%
CC(=O)c1ccc(S(=O)(=O)Nc2ccc(C(=O)NCC(c3ccccc3)N(C)C)cc2)cc1 (stereo unspecified)	16.4%
O=C(/C=C/[C@H]1O[C@@H](n2ccc(=O)[nH]c2=O)[C@H](O)[C@@H]1O)NCc1ccccn1	-44.8%
COc1ccccc1CC1(C)C(=O)Nc2ccc(OC(F)(F)F)cc21 (stereo unspecified)	-12.6%
COc1cc(C=C(OC(C)=O)c2ccc3c(c2)OCO3)cc(OC)c1OC	17.2%
O=C(Nc1cccc(Cl)c1N1CCOCC1)c1cccnc1	-2.23%
O=C1CCc2cc(S(=O)(=O)N3CCC(C(=O)NCc4ccccc4Cl)CC3)ccc2N1	-13.3%
O=C(COc1ccc(Cl)cc1)Nc1ccccc1CO	3.31%
COc1ccc(-c2[nH]ncc2CN(C)Cc2cccnc2)c(F)c1	-0.76%
Cc1ccc(S(=O)(=O)N2CCN(C)CC2)cc1	-16.6%
CCOc1ccc2[nH]c(=O)c(CN(CCCO)S(=O)(=O)c3ccc(F)cc3)cc2c1	-1.99%
CC(=O)Nc1cccc(-c2ccnc3c2CC(C)(C(=O)NCc2ccco2)O3)c1 (stereo unspecified)	-8.07%
COC(=O)CCCCC1=CCC2C(=O)C=C(O)C2C1 (stereo unspecified)	4.53%
CCN1CCN(c2c(Cl)cccc2NC(=O)c2ccc(Br)o2)CC1	33% (active)
COC(=O)C1(S(=O)(=O)C2(C(=O)OC)CCCC2)CCCC1	-1.25%
Cc1nc2nc(C)c(NS(=O)(=O)c3ccc(C(C)(C)C)cc3)c(=O)n2[nH]1	20.2% (active)
COc1ccc(CCNC(=O)CCNS(=O)(=O)c2cc(Br)cnc2N)cc1OC	-19.1%
CC(C)c1ccc(NC(=O)Cn2ncc3ccccc32)cc1	-20.8%
COc1ccccc1NC(=S)NC(=O)C(C)C	-7.13%
COc1ccc(S(=O)(=O)NC(C)C(=O)NCc2ccncc2)cc1Cl (stereo unspecified)	25.1% (active)
CCCCN1C(=O)/C(=C2/C=CC=CN2C)SC1=S	37.9% (active)
CCN(CC)CCn1c2c(c(SCC(=O)Nc3ccc(C(C)C)cc3)nc1=O)CCC2	7.72%
CCOC(=O)c1ccc(N2C(=O)CC(N3CCN(C(=O)c4ccccc4)CC3)C2=O)cc1 (stereo unspecified)	-7.68%
CCOC1=C2CN(S(=O)(=O)c3ccc(C)cc3)[C@H](c3cccs3)C[C@H]2[C@H]2C(=O)N(c3ccccc3)C(=O)[C@H]2C1	1.5%
COC(=O)[C@]1(S(=O)(=O)c2ccccc2)C[C@@H]2ON=C(c3ccc(OC)cc3)[C@@H]2C1	-7.9%
O=C(CC1CCCCC1)Nc1c2c(nn1-c1ccc(F)cc1)CS(=O)(=O)C2	104% (active)
